Compound activity (PubChem)
MBD2 inh – MBD2-methylated oligo binding inhibition | Q9UBB5 | TR-FRET, MBD2 binding to methylated oligonucleotide | inhibition, % at 4.4 µM | 370,000 compounds, 0.31% hits | AID 686964; in the data active = inhibition above about 13%
Target sequence (Q9UBB5 whole entry, looked up): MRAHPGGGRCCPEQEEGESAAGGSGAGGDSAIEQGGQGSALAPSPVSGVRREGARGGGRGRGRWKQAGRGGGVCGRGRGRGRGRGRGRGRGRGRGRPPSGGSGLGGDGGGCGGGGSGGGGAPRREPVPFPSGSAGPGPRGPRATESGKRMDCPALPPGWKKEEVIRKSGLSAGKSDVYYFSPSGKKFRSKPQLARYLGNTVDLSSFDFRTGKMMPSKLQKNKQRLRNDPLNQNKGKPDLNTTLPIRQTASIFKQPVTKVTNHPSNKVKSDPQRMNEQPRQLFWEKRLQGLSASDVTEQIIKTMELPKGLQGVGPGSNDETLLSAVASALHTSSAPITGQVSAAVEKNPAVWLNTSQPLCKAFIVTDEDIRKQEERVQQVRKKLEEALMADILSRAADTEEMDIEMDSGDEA
TCR CD3 inh – inhibitors of human TCR-CD3 interaction | TAMRA-labeled TCR probe fluorescence, biochemical | inhibition, % at 9.4 µM | 360,000 compounds, 0.37% hits | AID 651800; in the data active = inhibition above about 19%;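 also: recombinant mutant TCR 2C K166C tagged with TAMRA read by polarization; 0% = receptor in buffer alone and 100% = receptor with positive control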
UHRF1 binding – human UHRF1 methylated DNA binding inhibitors; inhibition, % at 4.4 µM; UHRF1 binding to methylated oligo, TR-FRET; 370,000 compounds, 0.75% hits;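 also: UHRF1 SRA domain binding a hemimethylated CpG hairpin DNA probe; 0% = median of test compound wells and 100% = reference inhibitor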
LEDGF integ inh – blocks HIV-1 LEDGF/p75-dependent DNA integration; TR-FRET IN-LEDGF/p75 DNA integration, Eu/Cy5; inhibition, % at 3.7 µM; 370,000 compounds, 0.64% hits; AID 743269;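 active = inhibition above the screen-wide mean plus 3 SD, cut at about 13% in these data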;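 also: signal is the Cy5 over europium emission ratio at 671 and 618 nm; 0% = plate median of compound wells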
Rin1 Abl inh – inhibitors of human Rin1-Abl protein interaction | inhibition, % at 7.35 µM | TR-FRET Rin1/Abl binding, biochemical | P00519+Q13671 | 360,000 compounds, 0.4% hits | AID 588664; in the data active = inhibition above about 5%, passing the limit was not always enough
UHRF1 DNA bind – inhibits human UHRF1 binding to methylated oligonucleotide, MBD2 counter-screen. shares compounds with MBD2 inh. TR-FRET. inhibition, % at 4.4 µM. 1,000 compounds, 25% hits;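 also: UHRF1 SRA domain binding a labeled hemimethylated CpG hairpin DNA; 0% = vehicle only and 100% = reference inhibitor with vehicle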
MBD2 DBD conf – confirmation of human MBD2-DBD methylated oligonucleotide binding inhibitors; shares compounds with MBD2 inh; TR-FRET MBD2-DBD binding to methylated oligonucleotide; inhibition, % at 4.4 µM; 1,000 compounds, 26% hits; AID 720531; in the data active = inhibition above about 14%
* = called active by the depositor; nt = no result shown. The list is not random: actives were taken first. Their share in the collection is about 2%. Rule as the data show it, unless noted: active = inhibition above about 21%; inactive = the rest.

SMILES	MBD2 inh	TCR CD3 inh	UHRF1 binding	LEDGF integ inh	Rin1 Abl inh	UHRF1 DNA bind	MBD2 DBD conf
c1ccc(Oc2ncnc3ccccc23)cc1	21*	-10	0	-6	-3	2	2
N#CN1C2CCC1CC(O)(c1ccccc1)C2 (stereo not drawn)	nt	nt	nt	nt	-1	nt	nt
COc1nc(N)c(S(=O)(=O)c2ccccc2C)cc1C#N	2	7	-2	3	0	nt	nt
O=C1CSc2cc(Cl)ccc2N1	-2	5	-3	3	-2	nt	nt
COc1ccc(N2CC(C(=O)Nc3ccc([N+](=O)[O-])cc3Br)CC2=O)cc1 (stereo not drawn)	6	7	13	2	-1	nt	nt
O=C1COc2ccc(S(=O)(=O)Nc3cccc(Cl)c3)cc2N1	-1	7	-1	-1	0	nt	nt
OC1CCC2CN3CCc4c([nH]c5ccccc45)C3CC2C1 (stereo not drawn)	1	0	0	-2	-3	nt	nt
COc1ccc(-c2cc(C(=O)Nc3ccc(C)c(C)c3)no2)cc1	-2	-6	3	6	0	nt	nt
CCCC(=O)N1CCCC1(C)C(=O)NCc1ccc(F)cc1Cl (stereo not drawn)	3	2	-1	-1	0	nt	nt
COc1ncccc1-c1cc2nc(NCCCN(C)C)n(C)c(=O)c2s1	14*	2	17	0	-4	30*	17*
Cc1cccc(COCC(Cc2ccccc2)N2CCN(C(=O)c3ccc(Cl)c(Cl)c3)CCC2=O)c1 (stereo not drawn)	5	4	3	2	10	nt	nt
Cc1ccc(CN2C(=O)C3CCCN3c3ncccc32)cc1 (stereo not drawn)	52*	-1	-2	-2	2	5	3
NS(=O)(=O)c1ccc(NC(CNS(=O)(=O)c2ccccc2)c2ccccc2)cc1 (stereo not drawn)	14*	-1	19	2	3	3	1
COC(=O)CCNC(=O)CCc1ccc(S(=O)(=O)N2CCCCCC2)cc1	0	2	0	-5	0	nt	nt
CCNC(=O)C1CCCN(C(=O)c2cccc(OC(F)(F)F)c2)CC1 (stereo not drawn)	0	2	-1	-2	-1	nt	nt
CCOC(=O)c1cnc2c(ccc3ccccc32)c1NCCCN(C)C	20*	-7	4	2	-2	5	26*
COc1ccccc1OCC(O)CNCc1ccc2c(c1)OCO2 (stereo not drawn)	18*	-11	0	-1	-2	8	5
CC(=O)Nc1cc(=O)c2cccnc2[nH]1	2	0	6	-4	5	nt	nt
CNC(=O)COC(=O)c1ccc(NC(=O)CC#N)cc1	-7	1	2	3	-1	nt	nt
CN(Cc1c(O)ccc2c1oc(=O)c1ccccc12)C1CCCCC1	20*	-2	19	6	-9	2	10
CCCC/C=C1/[C@@H](CC)N(Cc2ccc(OC)cc2OC)C2=N[C@@H](c3ccccc3)CC(=O)N21	-9	nt	2	4	nt	nt	nt
CCc1ccc(NC(=O)c2cnc(SC)nc2C)cc1	-8	-2	-2	4	-1	nt	nt
CCOc1ccc(CCNC(=O)Cc2ccc(NC3=NC4CS(=O)(=O)CC4S3)cc2)cc1OCC (stereo not drawn)	0	6	-1	1	5	nt	nt
O=C(CSc1nc(-c2ccc(F)cc2)nc2c1Cc1ccccc1O2)Nc1cccc(C(=O)O)c1	9	-3	5	-2	4	nt	nt
OCCCNc1c2ccccc2nc2ccccc12	31*	-4	28*	8	-10	33*	34*
SMILES	MBD2 inh	TCR CD3 inh	UHRF1 binding	LEDGF integ inh	Rin1 Abl inh	UHRF1 DNA bind	MBD2 DBD conf
C[N+]1(CC(=O)NNc2c3ccccc3nc3ccccc23)CCOCC1	40*	3	29*	1	nt	34*	31*
CSc1nc(COC(=O)NC(C)C)c(COC(=O)NC(C)C)n1Cc1ccccc1	1	1	-2	3	0	nt	nt
CC(C)NS(=O)(=O)c1ccc(OCC(=O)N2CCCC2)c(Cl)c1	24*	3	-1	-4	0	4	6
CN1C2=N[C@@H](c3ccc4ccccc4c3)CC(=O)N2/C(=C\c2ccccc2)[C@H]1c1ccccc1	14*	nt	28*	2	nt	20	12
Cc1ccc(C(=O)CC(C(=O)O)n2cncn2)cc1 (stereo not drawn)	41*	-6	3	2	-3	5	1
COc1ccc(C(C)(NC(C)=O)c2nc(-c3cccc(C#N)c3)cs2)cc1 (stereo not drawn)	0	-2	-1	1	3	nt	nt
O=C(COC(=O)C1CC1)NC(=O)c1ccccc1	16*	-7	23*	7	4	6	2
COc1ccc(NC(=O)CSc2nc3[nH]ncc3c(=O)n2-c2ccccc2OC)cc1OC	17*	-1	26*	3	3	5	2
COC(=O)Cc1nnn2c1[C@H](C)[C@@H](OC)c1cccc(Cl)c1-2	8	1	1	-1	nt	nt	nt
O=S1(=O)CC(N2CCCC2)CN1 (stereo not drawn)	15*	nt	15	3	nt	10	3
NC(=S)N=Nc1c(O)cc(O)c2[nH]c(=O)ccc12	15*	30*	42*	30*	14*	17	10
O=C(NCCc1ccccc1Cl)[C@@H]1CCCN1C(=O)[C@H](Cc1cccnc1)NC(=O)N1CCOCC1	-1	-5	2	-4	nt	nt	nt
COC(=O)[C@]12C[C@H](CC(=O)NCCCN3CCCC3=O)C(=O)N(Cc3ccc(Cl)cc3Cl)C1=C[C@H](C(C)C)O[C@@H]2C1CC1	8	nt	-2	-5	nt	nt	nt
COc1ccc(CN2CCN(Cc3ccc(C)cc3)CC2)c(OC)c1	32*	0	1	-1	3	4	3
COc1ccccc1CCC(=O)N(Cc1ccccc1)c1c(N)n(Cc2ccccc2)c(=O)[nH]c1=O	-1	0	3	1	3	nt	nt
O=C(NC1CCCC1)C1c2ccccc2OCC(=O)N1C1CC1 (stereo not drawn)	1	1	0	-4	nt	nt	nt
O=C1CC(c2ccc(S(=O)(=O)N3CCN(c4ccccc4)CC3)cc2)CN1 (stereo not drawn)	32*	1	0	2	6	6	1
COC(=O)[C@]12C[C@H](CC(=O)NCc3ccc(C)o3)C(=O)N(CCC3=CCCCC3)C1=C[C@H](C(C)C)O[C@@H]2C1CC1	1	nt	-2	2	nt	nt	nt
CC(C)CN(C(=O)CSc1nc2ccccc2c(=O)[nH]1)c1c(N)n(CC(C)C)c(=O)[nH]c1=O	25*	2	-2	-2	4	4	2
COC(CNC(=O)c1cn(C)c2ccc(S(=O)(=O)N(C)C3CCCCC3)cc2c1=O)OC	26*	-4	1	3	4	2	1
